Reference: PubChem BioAssay (NCI)
The panel holds about 83,000 compounds, 20% with a hit somewhere; the sample as a whole holds those more often.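 The test compound was applied at a single concentration to cells in 96-well plates for 48 hours, and percent growth was recorded.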 A number with no mark means an inactive call. The source made the active and inactive calls. The calls were made as follows: active = growth percent below 10; inactive = the rest.

Assays:
Experiment in all cases: NCI-60 one-dose screen, 48 h (100 = growth as untreated, 0 = no growth, -100 = all killed)
Details in all cases: 10 µM unless noted
HCT-15 colon = test system: HCT-15 colon
HT29 colon = test system: HT29 colon
SNB-75 CNS = test system: SNB-75 CNS
SNB-19 CNS = test system: SNB-19 CNS
U251 CNS = test system: U251 CNS
PC-3 prostate = test system: PC-3 prostate
SK-MEL-5 melanoma = test system: SK-MEL-5 melanoma
UACC-62 melanoma = test system: UACC-62 melanoma
LOX IMVI melanoma = test system: LOX IMVI melanoma
SK-MEL-28 melanoma = test system: SK-MEL-28 melanoma
EKVX NSCLC = test system: EKVX NSCLC
SN12C renal = test system: SN12C renal
UO-31 renal = test system: UO-31 renal
TK-10 renal = test system: TK-10 renal
ACHN renal = test system: ACHN renal
CAKI-1 renal = test system: CAKI-1 renal
A498 renal = test system: A498 renal
CCRF-CEM leukemia = test system: CCRF-CEM leukemia
MOLT-4 leukemia = test system: MOLT-4 leukemia
SK-MEL-2 melanoma = test system: SK-MEL-2 melanoma

| SMILES | growth (HCT-15 colon) | growth (HT29 colon) | growth (SNB-75 CNS) | growth (SNB-19 CNS) | growth (U251 CNS) | growth (PC-3 prostate) | growth (SK-MEL-5 melanoma) | growth (UACC-62 melanoma) | growth (LOX IMVI melanoma) | growth (SK-MEL-28 melanoma) | growth (EKVX NSCLC) | growth (SN12C renal) | growth (UO-31 renal) | growth (TK-10 renal) | growth (ACHN renal) | growth (CAKI-1 renal) | growth (A498 renal) | growth (CCRF-CEM leukemia) | growth (MOLT-4 leukemia) | growth (SK-MEL-2 melanoma) |
| --- | --- | --- | --- | --- | --- | --- | --- | --- | --- | --- | --- | --- | --- | --- | --- | --- | --- | --- | --- | --- |
| CON=C1C[C@]2(C[C@@H]3C[C@@H](C/C=C(\C)C[C@@H](C)/C=C/C=C4\CO[C@@H]5[C@H](O)C(C)=C[C@@H](C(=O)O3)[C@]45O)O2)O[C@H](/C(C)=C/C(C)C)[C@H]1C | 48.4% | 32.4% | 140% | 63.3% | 39.5% | 13.5% | 65.1% | 70.6% | 55.3% | 85.8% | 20% | 55% | 24% | 81.9% | 44.3% | 44.8% | 38.3% | 38.2% | -20.4% (active) | – |
| O=C1/C(=C/c2ccc(Cl)cc2)N=C(c2ccccc2)N1CCc1cccs1 | 10.2% | 0.797% (active) | 31.1% | 64.5% | 44.5% | 59% | 84.7% | 55.7% | 30.1% | 77.4% | 72.1% | 45.6% | 48.4% | 54.8% | 43% | 58.1% | 72.7% | 85.9% | – | – |
| COc1cc(/C=C/c2cc(/C=C/c3ccc(O)c(OC)c3)n(-c3ccccc3)n2)ccc1O | -3.38% (active) | -52.4% (active) | -53.2% (active) | 1.18% (active) | 1.47% (active) | -33.1% (active) | -86.5% (active) | -84.4% (active) | -37.1% (active) | -6.73% (active) | -38.8% (active) | -3.11% (active) | -44.6% (active) | 6.18% (active) | 2.77% (active) | -60.4% (active) | -25.2% (active) | -5.12% (active) | -39.9% (active) | – |
| O=C1NC(=S)S/C1=C\c1cccc([N+](=O)[O-])c1 | 93.3% | 109% | 83.8% | 98% | 92.7% | 88.1% | 89.9% | 70% | 88.9% | 112% | 90.4% | 94.1% | 65.1% | 107% | 89.2% | 87.5% | 96.1% | 78.2% | 85.5% | – |
| Cc1ccc(NS(=O)(=O)c2ccc(-c3cnc(C4CC4)o3)cc2)cc1 | 17.5% | 12% | 18.8% | 37.6% | 39.9% | 49.7% | 15% | 27.3% | 39.2% | 53.9% | – | 42.2% | 55.3% | 64.9% | 46.6% | 38.8% | – | 35.5% | 32% | 23.9% |
| COc1ccc(/C=N/NC(=O)c2cnn3c2NC(c2ccccc2)C3)cc1OC1CCCC1 (stereo not drawn) | 70% | 90.6% | 84.3% | 87.7% | 83% | 79.1% | 78.8% | 83% | 85.2% | 108% | – | 90.7% | 80.1% | 109% | 95.3% | 77.8% | – | 90.7% | 69.1% | 107% |
| FCOC(C(F)(F)F)C(F)(F)F | 103% | 107% | 109% | 108% | 94.1% | 106% | 103% | 104% | 101% | 126% | 107% | 113% | 87% | 91.1% | 104% | 98.5% | 95.3% | 101% | 97.3% | – |
| O=C1NC(=O)C2(CCCC2C(=O)O)N1 (stereo not drawn) | 99.1% | 108% | 83.4% | 106% | 96.7% | 92.6% | 110% | 103% | 91.1% | 110% | 94.2% | 99.6% | 96.5% | 106% | 99.5% | 102% | 115% | 91.8% | – | – |
| C=C[C@H]1C[C@@H]2C[C@@H]3[C@H]4C/C=C\C(=O)NCCCC5NC(=O)C(=C(O)/C=C/[C@@H]4CC(=O)[C@H]3[C@@H]2[C@H]1C)C5=O (stereo partly drawn) | -76.2% (active) | -76% (active) | -85.4% (active) | -74% (active) | -96.4% (active) | -82.5% (active) | -95.3% (active) | -75.8% (active) | -47.2% (active) | -78% (active) | 61.6% | -60.7% (active) | -87.4% (active) | -94.5% (active) | -93.3% (active) | 29% | -93.5% (active) | – | – | – |
| COc1ccc(/C=N/NC(=O)c2cnn(CC(O)Cc3ccccc3)c2N)cc1OC1CCCC1 (stereo not drawn) | 77.6% | 93.6% | 74.2% | 92.3% | 85.6% | 69.9% | 62.7% | 82.8% | 82.4% | 107% | – | 95.4% | 92.1% | 99.4% | 87.5% | 77.9% | – | 70.9% | 66.6% | 108% |
| Cc1ccc(S(=O)(=O)N2CCc3ccc(O)c4c3C2CCc2ccccc2-4)cc1 (stereo not drawn) | 102% | 100% | 91.6% | 98.9% | 102% | 95.4% | 105% | 90.2% | 98.7% | 107% | 104% | 100% | 67.6% | 111% | 93.4% | 88.3% | 111% | 83% | 77.5% | – |
| Nc1nc2c(s1)CCc1c-2c(Br)n(Cc2ccccc2)c1Br | 50.8% | 97.6% | 89.5% | 105% | 91.6% | 89.1% | 89.3% | 78.3% | 86.1% | 100% | – | 87.7% | – | 88.1% | 19.4% | 81.5% | 91.5% | 2.66% (active) | 11% | 99.7% |
| Brc1ccc(Br)nn1 | -100% (active) | -37.2% (active) | 37.7% | 17.7% | -67.5% (active) | -36.8% (active) | 8.56% (active) | 31.9% | -93.7% (active) | -75.9% (active) | -95.4% (active) | -76.8% (active) | -39.9% (active) | -78.3% (active) | 2.74% (active) | -92.3% (active) | -80.8% (active) | -13.5% (active) | -13.6% (active) | – |
| c1ccc2c(c1)oc1cc3c(cc12)nnc1cccn13 | 104% | 103% | 91.7% | 108% | 97.2% | 100% | 98.2% | 106% | 112% | 116% | 80.9% | 103% | 64.9% | 122% | 99.8% | 91.1% | 111% | 109% | 108% | – |
| O=S(=O)(Nc1ccccc1Cl)c1ccc(-c2cnc(C3CC3)o2)cc1 | 24.4% | 12.5% | -13.4% (active) | 39.2% | 25% | 19.6% | 17.3% | 40.2% | 44.5% | 59.3% | – | 48.3% | 49.8% | 61.9% | 49.8% | 38.1% | – | 17.4% | 40.9% | 39% |
| CCOC(=O)c1[nH]c2cc(Cl)ccc2c1[C@@H](C(=O)NC(C)(C)C)N(CC)C(=O)CCCCC#Cc1cccc2c1CN(C1CCC(=O)NC1=O)C2=O (stereo partly drawn) | -2.23% (active) | 8.65% (active) | 0.961% (active) | 28.2% | 27.8% | 11.7% | -53.4% (active) | 27.2% | 8.52% (active) | 29.6% | – | 24.4% | 0.0319% (active) | 34.3% | 13% | 7.95% (active) | – | 13.7% | 10.1% | -13.2% (active) |
| O=C(CC(O)c1ccccc1)Nc1ccccn1 (stereo not drawn) | 101% | 103% | 85.9% | 92.1% | 102% | 93.2% | 116% | 98.3% | 98.4% | 103% | 97% | 93.1% | 77.1% | 97.9% | 111% | 87.8% | 102% | 88.9% | 79% | – |
